According to PubChem BioAssay (Tox21):
Values joined by “and” are separate entries in the source; they are usually repeats but may differ in a detail not shown here. Identical values can stand only once. Records with an inconclusive call do not appear. Where a structure was tested more than once in an assay, its records may differ in their call. Active and inactive are the calls of the source. Unless noted, calls come from the whole dose curve; as a rule, active = well fitted curve in the direction sought with a large enough effect in the repeat runs; inconclusive = weak or mixed curves; inactive = no such curve, though single readings can be large; an effect the other way counts as inactive or inconclusive.

Tests used:
[1] = qHTS assay to identify small molecule agonists of H2AX (AID 1224845; active = well fitted activation curve with a large enough effect in the signal ratio in the repeat runs, not every such curve was filed as active; the % refers to the signal ratio; note: potency is the fitted concentration of half-maximal effect)
Summary of the method: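 Wild-type CHO-K1 cells, plated overnight, exposed 3hr at 37C to 15 concentrations (0.76% DMSO final). Lysed, then HTRF anti-pH2AX (S139) cryptate and anti-H2AX-d2 antibodies, 24 hr room temperature; 665/620 nm emission read.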

[2] = qHTS assay to identify small molecule agonists of the hypoxia (HIF-1) signaling pathway (AID 1224846; active = well fitted activation curve with a large enough effect in the signal ratio in the repeat runs, not every such curve was filed as active; the % refers to the signal ratio)
Summary of the method: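 HRE-bla ME-180 beta-lactamase reporter cells in medium with 0.5% dialyzed FBS, pre-incubated 5 h then exposed to compounds 17 h at 37C, 5% CO2; reporter induction read with CCF4-AM FRET substrate.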

[3] = qHTS assay to identify small molecule agonists of H2AX - cell viability counter screen (AID 1224847; calls by dose curve; note: nearly all actives have a fitted effect of over 30% in size; note: potency is the fitted concentration of half-maximal effect)
Summary of the method: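 Wild-type CHO-K1 cells (10% FBS medium) were plated overnight at 37C, exposed to compounds at 15 concentrations for 3 hr at 37C (0.76% DMSO final), and viability was read as CellTiter-Glo luminescence after 30 min at room temperature.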

[4] = qHTS RealTime-Glo MT Cell Viability Assay in HepG2 cells - 24 hour (AID 1224867); note: nearly all actives have a fitted effect of over 50% in size; note: potency is the fitted concentration of half-maximal effect
Summary of the method: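 HepG2 suspension premixed with RealTime-Glo reagents is plated at 600 cells per well and left 5 h at 37 C/5% CO2. Compounds in DMSO then go in, and bioluminescence reflecting viable cell number is recorded over 40 h.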

[5] = qHTS RealTime-Glo MT Cell Viability Assay in HEK293 cells - 32 hour (AID 1224868); note: nearly all actives have a fitted effect of over 50% in size; note: potency is the fitted concentration of half-maximal effect
Summary of the method: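 Reads taken at 0, 8, 16, 24, 32 and 40 h from the same wells. HEK293 cells (600/well) carried RealTime-Glo reagents from seeding, with compound added after a 5 h settle at 37 C.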

[6] = A CellTox Green Cytotoxicity Assay to monitor cytotoxicity in HEK293 cells - 0 hour (AID 1224869); note: nearly all actives have a fitted effect of over 50% in size; note: potency is the fitted concentration of half-maximal effect
Summary of the method: (§1)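 HEK293 cells, 600/well, were preincubated 5 hours and then exposed to compounds at 37 C for up to 40 hours. A cell-impermeant cyanine dye staining dead-cell DNA was read by fluorescence at 0, 8, 16, 24, 32 and 40 h time points.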

[7] = qHTS RealTime-Glo MT Cell Viability Assay in HepG2 cells - 40 hour (AID 1224870); note: nearly all actives have a fitted effect of over 50% in size; note: potency is the fitted concentration of half-maximal effect
Summary of the method: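 HepG2 cells (600/well) mixed with RealTime-Glo MT reagent, settled 5 h at 37 C/5% CO2 before compound addition. Nonlytic NanoLuc luminescence from viable-cell prosubstrate reduction read repeatedly during 40 h treatment at 37 C.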

[8] = A CellTox Green Cytotoxicity Assay to monitor cytotoxicity in HEK293 cells - 40 hour (AID 1224871); note: nearly all actives have a fitted effect of over 45% in size; note: potency is the fitted concentration of half-maximal effect
Summary of the method: as §1

[9] = qHTS assay to identify small molecule antagonists of the estrogen related receptor (ERR) signaling pathway from Tox21 library (AID 1224848); note: nearly all actives have a fitted effect of over 50% in size; note: potency is the fitted concentration of half-maximal effect
Summary of the method: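 Luminescent reporter read-out (ONE-Glo) from NTP's ERR cell line after 18 h treatment at 37 C with DMSO-dissolved Tox21 compounds; cells pre-plated 6 h beforehand at 2,000 per well.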

[10] = qHTS assay to identify small molecule agonists of the estrogen related receptor (ERR) signaling pathway from Tox21 library (AID 1224849; calls by dose curve; note: nearly all actives have a fitted effect of over 15% in size); settings: ERR reporter cell line, ONE-Glo luciferase, 18 h
Summary of the method: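 ERR reporter cells (NTP line) pre-incubated 6 hours at 37 C, then exposed to compounds for 18 hours at 37 C. ONE-Glo luciferase luminescence was read after 30 minutes at room temperature.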
% is set by controls: 0 for no effect and ±100 for the full control effect.

COC(=O)/C=C/c1ccccc1
inactive and 21.9 µM (active): Potency [6] | Potency [8]
inactive: Potency [1] | Potency [2] | Potency [3] | Potency [4] | Potency [5] | Potency [7]

CN1C(=O)c2ccc([N+](=O)[O-])cc2C1=O
inactive: Potency [1] | Potency [2] | Potency [3] | Potency [9] | activity change, positive = activation ([10]; at 92.4 µM (top of the series)) 7.36% | Potency [4] | Potency [6] | Potency [7] | Potency [8]

O=C(O)c1cccc(C(=O)O)c1
inactive: Potency [1] | Potency [2] | Potency [3] | Potency [4] | Potency [5] | Potency [6] | Potency [7] | Potency [8]

CCCCCCC(O)CCCCCCCCCCC(=O)O (centres undefined)
inactive: Potency [1] | Potency [2] | Potency [3] | activity change, positive = activation ([10]; at 92.4 µM (top of the series)) -9.99% and -15.5% | Potency [4] | Potency [6] | Potency [7] | Potency [8]

O=C1Nc2ccccc2C1(c1ccc(O)cc1)c1ccc(O)cc1
inactive: Potency [1] | Potency [2] | Potency [3] | Potency [4] | Potency [6] | Potency [7] | Potency [8]

O=c1n(CC2CO2)c(=O)n(CC2CO2)c(=O)n1CC1CO1 (centres undefined)
active: Potency [1] 112 µM
inactive: Potency [2] | Potency [3] | Potency [4] | Potency [6] | Potency [7] | Potency [8]

CC[C@]1(O)C[C@@H]2CN(CCc3c([nH]c4ccccc34)[C@@](C(=O)OC)(c3cc4c(cc3OC)N(C)[C@H]3[C@@](O)(C(=O)OC)[C@H](OC(C)=O)[C@]5(CC)C=CCN6CC[C@]43[C@@H]65)C2)C1
inactive: Potency [1] | Potency [2] | Potency [3] | activity change, positive = activation ([10]; at 42.5 µM (top of the series)) -22% and -33.9% | Potency [6] | Potency [7] | Potency [8]
active: Potency [9] 26.6 µM | Potency [5] 16.9 nM and 4.8 nM

c1ccc2cc3c(ccc4ccccc43)cc2c1
inactive: Potency [1] | Potency [2] | Potency [3] | Potency [4] | Potency [5] | Potency [6] | Potency [7] | Potency [8]

CC(=O)O[C@]1(C(C)=O)CC[C@H]2[C@@H]3C[C@H](C)C4=CC(=O)CC[C@]4(C)[C@H]3CC[C@@]21C
48.9 µM (active) and inactive: Potency [8]
active: Potency [5] 19.5 µM and 10.7 µM
inactive: Potency [1] | Potency [2] | Potency [3] | Potency [4] | Potency [6] | Potency [7]

N[C@@H]1CONC1=O
inactive: Potency [1] | Potency [3] | Potency [9] | activity change, positive = activation ([10]; at 42.5 µM (top of the series)) 7.16% | Potency [4] | Potency [5] | Potency [6] | Potency [7] | Potency [8]

COC(=O)[C@H]1[C@H]2C[C@@H]3c4[nH]c5cc(OC)ccc5c4CCN3C[C@H]2C[C@@H](OC(=O)c2cc(OC)c(OC)c(OC)c2)[C@@H]1OC
inactive: Potency [1] | Potency [3] | activity change, positive = activation ([10]; at 42.5 µM (top of the series)) -35.9% | activity change, positive = activation ([10]; at 92.4 µM (top of the series)) -60.3% and -57.9% | Potency [6] | Potency [7] | Potency [8]
active: Potency [9] 24.3 µM and 19.9 µM and 26.6 µM | Potency [5] 5.48 µM and 6.34 µM and 9.52 µM

CNC1(C)C2CCC(C2)C1(C)C (centres undefined)
inactive: Potency [1] | Potency [3] | Potency [9] | activity change, positive = activation ([10]; at 42.5 µM (top of the series)) 0.179% | Potency [4] | Potency [5] | Potency [6] | Potency [7] | Potency [8]

c1ccc2c(c1)CCCC2C1=NCCN1 (centres undefined)
inactive: Potency [1] | Potency [3] | Potency [4] | Potency [5] | Potency [6] | Potency [7] | Potency [8]

CC(C)C(=O)c1c(C(C)C)nn2ccccc12
inactive: Potency [1] | Potency [3] | Potency [9] | activity change, positive = activation ([10]; at 42.5 µM (top of the series)) -9.6% | Potency [4] | Potency [5] | Potency [6] | Potency [7] | Potency [8]

CCOc1ccc2c(c1)C(C)=CC(C)(C)N2
inactive: Potency [1] | Potency [3] | Potency [9] | activity change, positive = activation ([10]; at 92.4 µM (top of the series)) 1.57% and 2.85% | Potency [4] | Potency [5] | Potency [6] | Potency [7] | Potency [8]

COc1nc(C)nc(Cl)c1NC1=NCCN1
inactive: Potency [1] | Potency [3] | Potency [4] | Potency [5] | Potency [6] | Potency [7] | Potency [8]

NCCCCCC(=O)O
inactive: Potency [1] | Potency [3] | Potency [4] | Potency [5] | Potency [6] | Potency [7] | Potency [8]

CCCCCC(=O)O[C@]1(C(C)=O)CC[C@H]2[C@@H]3CCC4=CC(=O)CC[C@]4(C)[C@H]3CC[C@@]21C
active: Potency [3] 31.6 µM | Potency [9] 24.2 µM and 7.5 µM | Potency [5] 24.4 µM
inactive: Potency [1] | activity change, positive = activation ([10]; at 42.5 µM (top of the series)) -35.8% | activity change, positive = activation ([10]; at 92.4 µM (top of the series)) -61% | Potency [4] | Potency [6] | Potency [7] | Potency [8]

Cc1ccc(S(=O)(=O)Oc2ccc(N=Nc3ccc(-c4ccc(N=Nc5c(O)ccc6cc(S(=O)(=O)O)cc(S(=O)(=O)O)c56)c(C)c4)cc3C)cc2)cc1
active: Potency [3] 45.2 µM and 29.3 µM | Potency [9] 27.4 µM
inactive: Potency [1] | activity change, positive = activation ([10]; at 42.5 µM (top of the series)) -13.6% | activity change, positive = activation ([10]; at 92.4 µM (top of the series)) -34.2% | Potency [5] | Potency [6] | Potency [8]

CCn1cc(C(=O)O)c(=O)c2cc(F)c(N3CCNC(C)C3)c(F)c21 (centres undefined)
inactive: Potency [1] | Potency [3] | Potency [9] | activity change, positive = activation ([10]; at 42.5 µM (top of the series)) 3.97% | Potency [4] | Potency [5] | Potency [6] | Potency [7] | Potency [8]

O=C1CC2(CCCC2)CC(=O)N1CCCCN1CCN(c2ncccn2)CC1
43.6 µM (active) and inactive: Potency [5]
30.6 µM (active) and inactive: Potency [9]
inactive: Potency [1] | Potency [3] | activity change, positive = activation ([10]; at 42.5 µM (top of the series)) -12.4% | activity change, positive = activation ([10]; at 92.4 µM (top of the series)) -47% | Potency [4] | Potency [6] | Potency [7] | Potency [8]

c1ccc2n[nH]nc2c1
inactive: Potency [1] | Potency [3] | Potency [4] | Potency [5] | Potency [6] | Potency [7] | Potency [8]

CC1=CC(=O)c2ccccc2C1=O
active: Potency [1] 40.1 µM | Potency [3] 40.1 µM | Potency [9] 43.3 µM | Potency [4] 43.6 µM | Potency [7] 49 µM | Potency [8] 21.9 µM and 23.9 µM
inactive: activity change, positive = activation ([10]; at 42.5 µM (top of the series)) -26.5% | activity change, positive = activation ([10]; at 92.4 µM (top of the series)) -78.8% | Potency [6]

CCC(C)(C)C(=O)O[C@H]1C[C@@H](C)C=C2C=C[C@H](C)[C@H](CC[C@@H]3C[C@@H](O)CC(=O)O3)[C@H]21
inactive: Potency [1] | Potency [2] | Potency [3] | Potency [6] | Potency [8]

Cc1c(O)cccc1C(=O)N[C@@H](CSc1ccccc1)[C@H](O)CN1C[C@H]2CCCC[C@H]2C[C@H]1C(=O)NC(C)(C)C
inactive: Potency [1] | activity change, positive = activation ([10]; at 42.5 µM (top of the series)) -54.6% | activity change, positive = activation ([10]; at 92.4 µM (top of the series)) -64.1% | Potency [6] | Potency [8]
active: Potency [3] 49.2 µM | Potency [9] 15 µM and 18.8 µM | Potency [5] 19 µM
